Bioassay records as filed in PubChem BioAssay.
GSIS activator: GLuc luminescence reporter in INS-1E cells, primary screen for activators of glucose-dependent secretion of insulin; activation, % at 16.6 µM; AID 743287, 2014; hit rate 0.61% among 370,000; INS-1E GLuc reporter insulin secretion, 2-3 h;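 active means lowest replicate activation of at least 40%, so every replicate reaches that level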;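 further: 0% = median of neutral control wells and 100% = median of IBMX positive control wells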
DENV2 CPE: inhibitors of DENV2 cytopathic effect, primary screen, cell-based, plate reader, single concentration | DENV2-infected cells, cytopathic effect rescue | CPE inhibition, % at 9.99 µM | hit rate 1.7% among 350,000 | AID 651640, 2012; in the data active means CPE inhibition above about 20%, passing the limit was not always enough; inconclusive means no clear call, values can overlap the other calls; tested in BHK-21 cells;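 further: 0% = median of neutral control wells and 100% = median of positive control wells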
Ecoli rRNA inh: reduced GFP signal of wild-type E. coli, primary screen, bacterial rRNA inhibitor project, GFP/RFP fluorescence, OD600, single point | hit rate 1.6% among 350,000 | E. coli WT GFP vs humanized-ribosome RFP mutants, 24 h; active compounds read low; DMSO median 0, no signal -100 | GFP signal change (wild-type ribosome), % (no concentration beside the values) | AID 720706, 2013;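 active means significant combined selectivity score with lowered wild-type GFP, culture density cut under 30%, mutant RFP and density less affected; inactive means any of these conditions unmet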
CaV13 ICDI inh: Disruptors of the CACNA1D IQ motif to Ca2+-dependent inactivation inhibitor domain association, primary screening, Förster resonance energy transfer in intact living … | HEK cells, CFP/YFP FRET ICDI-IQ, plate reader, 10 min; percent FRET-ratio fall versus neutral wells | inhibition, % at 12.3 µM | hit rate 0.098% among 340,000 | AID 743397;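 active means mean replicate inhibition of at least 30% and at least 1% of replicates passing that level; inconclusive means only one of the two criteria is met; inactive means neither criterion is met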;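 further: 0% = median of the neutral control wells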
PGC1a acetyl inh: inhibitors of PGC1a acetylation signal, primary screen, cell-based, U2OS, AlphaScreen, inhibitor mode | AlphaScreen anti-acetyl-lysine; with virally co-expressed GCN5 acetyltransferase | inhibition, % at 15.6 µM | hit rate 0.17% among 350,000 | AID 651687, 2012;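 active means every replicate shows inhibition of at least 40%; inconclusive means mean inhibition at least 40% but some replicate below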;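 further: 0% = neutral control wells and 100% = positive control wells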
ERAP1 HTS inh: human ERAP1 aminopeptidase inhibitors, primary screen, biochemical, single point, plate reader | recombinant ERAP1, Leu-AMC fluorescence, 60 min | inhibition, % at 10.7 µM | hit rate 0.15% among 340,000 | AID 652197, 2013;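 active means mean replicate inhibition of at least 30%, or all replicates individually reaching that 30% level; inactive means mean below 30% and not every replicate reaching it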;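 further: 0% = neutral control wells and 100% = L-leucinethiol positive control wells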
Target sequence (Q9NZ08 whole entry, looked up): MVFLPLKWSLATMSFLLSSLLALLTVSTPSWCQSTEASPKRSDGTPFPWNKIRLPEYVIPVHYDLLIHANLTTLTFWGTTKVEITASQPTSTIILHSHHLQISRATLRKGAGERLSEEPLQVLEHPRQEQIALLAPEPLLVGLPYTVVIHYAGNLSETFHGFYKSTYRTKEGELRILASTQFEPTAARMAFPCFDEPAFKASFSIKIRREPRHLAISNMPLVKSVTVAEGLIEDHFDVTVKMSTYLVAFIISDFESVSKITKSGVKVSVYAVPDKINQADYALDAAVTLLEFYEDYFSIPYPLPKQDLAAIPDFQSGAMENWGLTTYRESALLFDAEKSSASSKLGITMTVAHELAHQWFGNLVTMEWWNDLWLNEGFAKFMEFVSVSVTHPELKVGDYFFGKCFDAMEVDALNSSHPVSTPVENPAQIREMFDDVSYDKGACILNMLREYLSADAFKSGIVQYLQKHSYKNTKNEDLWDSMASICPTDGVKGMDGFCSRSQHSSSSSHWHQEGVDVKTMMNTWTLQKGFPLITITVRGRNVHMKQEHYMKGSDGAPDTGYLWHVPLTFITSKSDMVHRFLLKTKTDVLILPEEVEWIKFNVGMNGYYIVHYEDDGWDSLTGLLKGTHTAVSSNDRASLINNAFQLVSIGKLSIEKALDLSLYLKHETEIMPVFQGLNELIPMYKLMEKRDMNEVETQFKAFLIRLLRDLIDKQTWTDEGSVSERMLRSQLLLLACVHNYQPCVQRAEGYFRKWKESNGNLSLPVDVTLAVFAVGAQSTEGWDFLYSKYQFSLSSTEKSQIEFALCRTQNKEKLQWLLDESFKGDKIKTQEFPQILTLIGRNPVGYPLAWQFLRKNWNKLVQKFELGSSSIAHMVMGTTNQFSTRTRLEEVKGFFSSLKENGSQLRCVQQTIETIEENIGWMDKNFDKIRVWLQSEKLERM
Numbers without * were called inactive; ? = inconclusive; . = not tested or not shown; ! = not active in a repeat. Rows were chosen to be rich in hits. Some 3.2% of all compounds tested hit in one or more screens of this group.

SMILES | GSIS activator | DENV2 CPE | Ecoli rRNA inh | CaV13 ICDI inh | PGC1a acetyl inh | ERAP1 HTS inh
CCN(CC(=O)Nc1c(F)cccc1F)C(=O)CSCc1c(C)noc1C | 19 | -4 | 5 | -5 | . | -1
CC(=O)c1cc2c(cc1C)CCCC2(C)C | 43* | 6 | 13 | -5 | 10 | 0
C[C@H]1CCCCO[C@H](CN(C)Cc2ccc(C(=O)O)cc2)[C@@H](C)CN([C@@H](C)CO)C(=O)c2cc(NC(=O)Nc3ccc(C(F)(F)F)cc3)ccc2O1 | 8 | -12 | 1 | . | -4 | 2
CCCC(=O)N1CC2(CCN(C(C)=O)CC2)c2c(n(C)c3cc(OC)ccc23)[C@@H]1CO | 18 | -1 | 9 | . | -2 | -5
Cc1cc(C(=O)COC(=O)c2ccc(O)cc2)c(C)n1-c1ccccc1F | 4 | 4 | -29* | -7 | . | 2
C[C@@H]1CN([C@H](C)CO)S(=O)(=O)c2ccc(/C=C/c3ccccc3)cc2O[C@H]1CN(C)C(=O)NC1CCCCC1 | -23 | -5 | 0 | . | 18 | 0
CS(=O)(=O)Nc1ccc2c(c1)[C@H]1C[C@@H](CC(=O)NCC(F)(F)F)O[C@H](CO)[C@H]1O2 | 6 | -3 | 5 | . | -6 | 0
CC(C)OC(=O)N(C)C[C@@H]1OCc2cn(nn2)CCCC(=O)N([C@@H](C)CO)C[C@H]1C | 3 | 36*! | 2 | -5 | 9 | -2
C[C@@H]1CN([C@@H](C)CO)C(=O)c2cc(C#CCN(C)C)cnc2O[C@@H]1CN(C)S(C)(=O)=O | 12 | 9 | 16 | . | 2 | 0
COc1ccc2c3c(n(C)c2c1)[C@@H](CO)N(C(=O)Nc1ccc(F)cc1)CC31CCN(C)CC1 | -17 | -4 | 1 | . | -5 | -4
CCOc1cc(C)ccc1OCc1nnc(SCC(=O)c2cccc([N+](=O)[O-])c2)n1CC | . | . | . | -8 | . | .
O=C(NCC[C@H]1CC[C@H](NS(=O)(=O)Cc2ccccc2)[C@H](CO)O1)C1CC1 | 4 | 4 | 0 | . | 4 | 0
CC(C)NC(=O)Nc1ccc2c(c1)CC(=O)N([C@H](C)CO)C[C@@H](C)[C@H](CN(C)Cc1ccc(-c3ccccc3)cc1)O2 | -14 | -3 | 4 | . | -5 | -2
O=C(OC1CCOC1=O)c1cc(-c2ccc(Cl)cc2)nc2ccccc12 (stereo not given) | 56* | -4 | 1 | -8 | 4 | -3
C[C@@H]1CN([C@@H](C)CO)C(=O)c2cc(NC(=O)NC3CCCCC3)ccc2O[C@@H](C)CCCCO[C@@H]1CN(C)C(=O)NC1CCCCC1 | -24 | -7 | -3 | . | 6 | 1
CCOc1cc(/C=N/NC(=O)c2ccccc2OCc2ccc(F)cc2)ccc1O | 2 | 3 | -21* | -2 | . | 1
CC(=O)N(C)C[C@H]1Oc2ccccc2C(=O)N(C)C[C@@H]1C | 18 | . | 0 | . | . | .
CCCNC(=O)N(C)C[C@H]1Oc2cc(C#CC(C)(C)O)ccc2S(=O)(=O)N([C@H](C)CO)C[C@H]1C | 15 | -2 | 1 | . | 4 | 0
COc1cc(CO)cc(Br)c1OCC(=O)Nc1cccc2ccccc12 | 48* | 10 | -24* | -16 | 2 | .
COCC#Cc1cnc2c(c1)C(=O)N([C@@H](C)CO)C[C@H](C)[C@H](CN(C)C(=O)CCN1CCCCC1)O2 | 17 | -10 | 3 | . | 1 | 0
O=C(CSc1ccccn1)N/N=C/c1cc([N+](=O)[O-])ccc1O | -4 | . | -19* | -3 | . | 2
COc1ccc(S(=O)(=O)/N=C2/C=CC(=O)C(C)=C2C)cc1 | . | . | . | . | 2 | .
C[C@H]1CN([C@@H](C)CO)C(=O)c2c(c3ccccc3n2C)-c2ccccc2CO[C@H]1CN(C)CC1CCCCC1 | -4 | . | 3 | . | . | .
CNC(=S)N1CCN(c2nc(-c3ccc(Cl)cc3)cs2)CC1 | -2 | -16 | -25* | -2 | . | -2
C[C@@H]1CN([C@H](C)CO)C(=O)Cc2cc(NC(=O)Cc3cn(C)c4ccccc34)ccc2O[C@H]1CN(C)Cc1ccc2c(c1)OCO2 | -9 | 51* | 0 | . | -16 | 0
SMILES | GSIS activator | DENV2 CPE | Ecoli rRNA inh | CaV13 ICDI inh | PGC1a acetyl inh | ERAP1 HTS inh
CCOC(=O)[C@]12CCCC=C1N(CCC1=CCCCC1)C(=O)[C@H](CC(=O)NCCC(C)C)C2 | -4 | 4 | 5 | -3 | . | .
CCC(=O)N1CC2(C1)[C@H](c1ccc(-c3ccc(F)cc3)cc1)[C@@H](CO)N2C(=O)CC | -7 | -11 | -3 | . | -1 | 3
CC(C)NC(=O)N1C[C@@H]2[C@H](c3ccccc31)[C@@H](CO)N2C(=O)c1ccccc1 | 20 | 29* | 4 | . | 3 | 1
COc1ccc(S(=O)(=O)Nc2ccc3c(c2)C(=O)N([C@@H](C)CO)C[C@H](C)[C@H](CN(C)S(=O)(=O)c2ccc(Cl)cc2)O3)cc1 | 12 | 15 | 0 | . | 6 | .
CNc1ccccc1C(=O)OCC(=O)c1ccc(F)cc1 | -12 | 0 | 16 | -4 | . | -2
COc1cccc(CN2[C@@H]3CN(C(=O)c4ccncc4)c4ccccc4[C@@H]3[C@@H]2CO)c1 | 6 | 21* | -2 | . | 4 | -4
Cc1ccc(S(=O)(=O)N(C)C[C@H]2Oc3ccc(NS(=O)(=O)c4c(C)noc4C)cc3CC(=O)N([C@@H](C)CO)C[C@@H]2C)cc1 | 5 | 14 | -1 | . | 7 | -2
COc1ccc(OCc2cc(C(=O)N3CCSCC3)no2)c(Cl)c1 | 0 | -9 | -29* | -10 | 7 | -2
CN(C)CC(=O)N[C@@H]1CC[C@@H](CCn2cc(C3CCCCC3)nn2)O[C@H]1CO | -3 | 24* | -2 | . | 3 | 0
COc1ccc(OS(=O)(=O)Cc2ccccc2)cc1 | 19 | -9 | -12 | -19 | 4 | -1
C/C(=N\NC(=O)CC1N=C(Cc2ccccc2)NNC1=O)c1ccc(Cl)cc1Cl (stereo not given) | 142* | . | . | . | . | .
CCC(=O)N1[C@H](CO)[C@@H](c2ccc(-c3cccc(F)c3)cc2)[C@@H]1CN(C)C(C)=O | -4 | 34* | 2 | . | 1 | -2
Cc1csc(=O)n1CCC(=O)OCC(=O)Nc1cc([N+](=O)[O-])ccc1Cl | 10 | 37* | -11 | -4 | -9 | 0
Cc1ccc(S(=O)(=O)/N=C2\C=C(Nc3ccc(O)cc3)C(=O)c3ccccc32)cc1 | . | . | . | . | 86* | .
